# According to PubChem BioAssay AID1851 (National Center for Advancing Translational Sciences (NCATS), 2009):
# Among all 16,000 compounds or so, about 5,100 (32%) were called active. About 25% were inconclusive and are not listed. Calls follow the shape of the dose curve; as a rule, active = well fitted curve in the direction sought with a large enough effect; inconclusive = small, poorly fitted or top-dose-only effect, or effect the other way; inactive = no such curve, though single readings can be large or run the other way. This is one part of the list.
# Target: Cytochrome P450 3A4 (Homo sapiens) (UniProt P08684)
# Sequence (P08684 whole entry, looked up): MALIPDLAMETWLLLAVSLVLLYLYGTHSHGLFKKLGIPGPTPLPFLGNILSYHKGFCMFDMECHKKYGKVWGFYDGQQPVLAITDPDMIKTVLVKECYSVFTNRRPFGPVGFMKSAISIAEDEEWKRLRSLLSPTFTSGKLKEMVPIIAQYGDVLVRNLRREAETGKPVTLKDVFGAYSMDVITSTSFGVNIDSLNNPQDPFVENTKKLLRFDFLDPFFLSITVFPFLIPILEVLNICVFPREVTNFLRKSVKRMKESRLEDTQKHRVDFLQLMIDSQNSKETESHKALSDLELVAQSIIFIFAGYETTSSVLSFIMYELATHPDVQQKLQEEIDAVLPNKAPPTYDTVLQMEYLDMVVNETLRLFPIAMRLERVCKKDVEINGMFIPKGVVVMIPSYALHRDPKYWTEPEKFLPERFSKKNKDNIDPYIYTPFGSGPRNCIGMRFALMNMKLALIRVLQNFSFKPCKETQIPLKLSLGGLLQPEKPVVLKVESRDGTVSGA
# Assay: Cytochrome panel assay with activity outcomes
# Settings: recombinant CYP, pro-luciferin dealkylation, luminescence, p450-cyp3a4; series mostly up to 57.1 µM
# % is scaled to controls: 0 for no effect and ±100 for the full control effect.
SMILES,AC50,"activity, negative = inhibition"
COc1cc(C)cc(OC)c1/C=C\C(=O)O,–,-4.32% [at 11.4 µM] (inactive)
Cn1c(CC(=O)Nc2ccc(Cl)c(Cl)c2)nnc1SCC(=O)N1CCN(c2ccccc2)CC1,1580 nM (active),–
CS(=O)(=O)Nc1cccc(-c2cc(NCc3cccs3)ncn2)c1,15800 nM (active),–
COc1ccc(-n2c(=S)[nH]c3cc(C(=O)NCCCN4CCCC4=O)ccc3c2=O)cc1,inactive,–
CC(C)[C@@H](OCc1ccccc1)[C@H](C)/C=N\OC[C@@H](O)[C@@H]1O[C@@H]2OC(C)(C)O[C@@H]2[C@H]1O,–,-28.7% [at 11.4 µM] (inactive)
O=C(NCC(c1cccnc1)N1CCOCC1)Nc1ccccc1 (centres undefined),14100 nM (active),–
COC(=O)[C@@]1(Cc2ccc(F)cc2)[C@H]2c3cc(C(=O)N4CCCC4)n(Cc4ccc(OC(F)(F)F)cc4)c3C[C@H]2CN1C(=O)c1ccccc1,2510 nM (active),–
CC(C)=CC(=O)OCC(=O)Nc1ncc(Cl)c(C)c1Cl,inactive,–
CCOc1ccc(OCc2ccc(C(=O)NCc3cccnc3)o2)cc1,2820 nM (active),–
C[C@@H](C(=O)NCc1ccc(S(C)(=O)=O)cc1)[C@@H]1C[C@@]1(C)[C@@H](NC(=O)OCc1ccccc1)c1ccccc1,1000 nM (active),–
[N-]=[N+]=Nc1ccc(C(=O)CSC[C@@H](NC(=O)CC[C@@H](N)C(=O)O)C(=O)NCC(=O)O)cc1,inactive,–
Cn1c(Cc2cccc3ccccc23)nnc1SCC(=O)N1CCN(c2ccccc2)CC1,1580 nM (active),–
COc1ccc(CN(CCN(C)C)c2ccccn2)cc1,inactive,–
CCC(=O)NNC(=O)CCC(=O)Nc1ccccc1,inactive,–
O=C(c1ccco1)N1CCC2(CC1)CN(Cc1cc(C(F)(F)F)cc(C(F)(F)F)c1)C2,inactive,–
COc1ccc(N2CCN(C(CNC(=O)C3CCCCC3)c3cccnc3)CC2)cc1 (centres undefined),4470 nM (active),–
O=c1c(-c2ccccc2)nc2cnc(Oc3cccc(Cl)c3)nc2n1C1CC1,inactive,–
COc1cc(-c2ccc(=O)[nH]n2)ccc1OC(F)F,inactive,–
N#Cc1ccc(CN2CCC3(CC2)CCN(C(=O)c2cc(C(F)(F)F)cc(C(F)(F)F)c2)CC3)cc1,inactive,–
O=C(NN=C1C2CC3CC(C2)CC1C3)c1ccncc1,25100 nM (active),–
O=C(O)c1cscc1Cc1cccs1,–,17.7% [at 11.4 µM] (inactive)
CC(C)CO/N=C1/C[C@@H](O)[C@@H](O)[C@@H]2[C@H]3C(=O)N(c4ccc(F)cc4F)C(=O)[C@@H]3CC[C@@H]12,–,0.624% [at 11.4 µM] (inactive)
CC[N+](C)(CC)CCC[n+]1c(-c2ccccc2)c2cc(N)ccc2c2ccc(N)cc21,15800 nM (active),–
C=CCSc1ncccc1C(=O)NCc1ccc(C)cc1,11200 nM (active),–
Cc1ccc2ccccc2c1CSc1nc(N)nc2c1ncn2CC(C)C,–,-24.4% [at 11.4 µM] (inactive)
C[C@@H](C(=O)NCc1nc2ccccc2[nH]1)[C@@H]1C[C@@]1(C)[C@@H](NC(=O)OCc1ccccc1)c1ccccc1,1000 nM (active),–
COC(=O)C1(Cc2ccccc2)C2c3cc(C(=O)N4CCCC4)n(Cc4ccc(OC(F)(F)F)cc4)c3CC2CN1C(=O)c1ccccc1 (centres undefined),3160 nM (active),–
COC(=O)[C@@]1(Cc2ccc(F)cc2)[C@H]2c3cc(C(=O)N(C)C)n(CCCNc4ccc(C(F)(F)F)cc4Cl)c3C[C@H]2CN1C(=O)c1ccccc1,1580 nM (active),–
COC(=O)[C@@]1(Cc2ccc(F)cc2)[C@H]2c3cc(C(=O)N4CCCC4)n(Cc4ccc(Cl)c(C(F)(F)F)c4)c3C[C@H]2CN1C(=O)c1ccccc1,2510 nM (active),–
